What all share (assay): protein-binding microarray (PBM); PBM: ~300 nM protein, 6 mM HEPES pH 7.8, 80 mM KCl, 0.5 mM EDTA, 0.5 mM EGTA, 6% glycerol, 35 ng/ul poly-dIdC, 1% milk, 1 h, room temperature; Ap Aiptasia and Nv Nematostella (sea anemones) / Co Capsaspora / Aq Amphimedon (sponge) / Dm Drosophila / Hu human; RHD is the Rel homology domain; high values mean tight binding
What all share (conditions): dsDNA, one strand shown

The target in one experiment is T1, GST-Ap-NF-kB RHD (Exaiptasia pallida (Aiptasia), UniProt A0A913YAJ5 2-422).
T1 sequence: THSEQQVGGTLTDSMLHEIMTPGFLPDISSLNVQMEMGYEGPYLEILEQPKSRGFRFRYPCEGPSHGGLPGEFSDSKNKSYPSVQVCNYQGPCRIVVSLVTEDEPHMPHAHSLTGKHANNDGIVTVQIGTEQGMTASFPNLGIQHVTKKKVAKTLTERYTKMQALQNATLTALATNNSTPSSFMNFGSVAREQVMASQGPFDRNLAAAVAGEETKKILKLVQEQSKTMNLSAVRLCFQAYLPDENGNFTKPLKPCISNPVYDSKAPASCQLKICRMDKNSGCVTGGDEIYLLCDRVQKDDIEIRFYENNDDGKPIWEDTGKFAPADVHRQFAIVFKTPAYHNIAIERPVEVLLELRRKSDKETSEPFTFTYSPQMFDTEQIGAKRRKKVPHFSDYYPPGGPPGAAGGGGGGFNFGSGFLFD

Experiment [1] has as its target T2, GST-Nv-NF-kB (Cys allele) (Nematostella vectensis, UniProt E5G601 2-411).
T2 sequence: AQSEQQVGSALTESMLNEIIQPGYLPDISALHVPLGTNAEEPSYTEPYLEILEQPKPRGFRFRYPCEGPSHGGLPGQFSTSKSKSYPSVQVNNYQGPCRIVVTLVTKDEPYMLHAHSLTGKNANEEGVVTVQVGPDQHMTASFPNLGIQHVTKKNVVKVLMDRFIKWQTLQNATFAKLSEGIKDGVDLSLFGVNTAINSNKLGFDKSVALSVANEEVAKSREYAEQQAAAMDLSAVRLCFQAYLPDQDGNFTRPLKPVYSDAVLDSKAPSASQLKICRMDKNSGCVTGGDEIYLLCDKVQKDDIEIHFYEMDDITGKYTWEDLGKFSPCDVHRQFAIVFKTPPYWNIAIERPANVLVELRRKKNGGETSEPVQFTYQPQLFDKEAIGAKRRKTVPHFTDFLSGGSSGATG

Experiment [2] deals with T3, GST-Nv-NF-kB (Ser allele) (Nematostella vectensis, UniProt A7UNT2 2-411).
T3 sequence: T2 sequence with Q21R, C66S, S207N, E215Q, V217A, E225K, A268E, D399E

The target in another experiment is T4, GST-Co-NF-kB (Capsaspora owczarzaki, UniProt F1ARL5 200-546).
T4 sequence: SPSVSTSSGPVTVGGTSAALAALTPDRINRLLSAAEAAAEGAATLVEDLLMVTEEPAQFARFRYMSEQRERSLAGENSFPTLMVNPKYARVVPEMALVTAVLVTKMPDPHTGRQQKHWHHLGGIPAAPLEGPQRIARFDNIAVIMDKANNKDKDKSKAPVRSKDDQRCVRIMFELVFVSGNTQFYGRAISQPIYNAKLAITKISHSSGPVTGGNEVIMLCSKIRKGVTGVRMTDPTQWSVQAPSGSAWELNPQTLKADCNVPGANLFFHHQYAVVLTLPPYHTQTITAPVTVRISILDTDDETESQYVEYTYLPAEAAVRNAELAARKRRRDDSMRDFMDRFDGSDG

A further experiment concerns the target T5, GST-Dm-Relish (Drosophila melanogaster, UniProt Q94527 99-473).
T5 sequence: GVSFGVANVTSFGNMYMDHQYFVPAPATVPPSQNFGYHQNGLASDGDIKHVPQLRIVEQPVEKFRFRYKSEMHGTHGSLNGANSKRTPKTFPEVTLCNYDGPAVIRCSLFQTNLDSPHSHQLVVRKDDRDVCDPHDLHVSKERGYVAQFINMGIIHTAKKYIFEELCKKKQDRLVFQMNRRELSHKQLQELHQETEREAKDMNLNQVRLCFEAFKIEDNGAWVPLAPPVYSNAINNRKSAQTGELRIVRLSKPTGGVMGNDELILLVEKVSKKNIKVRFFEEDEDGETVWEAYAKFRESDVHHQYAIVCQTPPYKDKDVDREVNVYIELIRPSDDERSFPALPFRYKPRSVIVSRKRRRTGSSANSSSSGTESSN

The next experiment has as its target T6, GST-Aq-NF-kB (Amphimedon queenslandica, UniProt A9Y5G7 2-389).
T6 sequence: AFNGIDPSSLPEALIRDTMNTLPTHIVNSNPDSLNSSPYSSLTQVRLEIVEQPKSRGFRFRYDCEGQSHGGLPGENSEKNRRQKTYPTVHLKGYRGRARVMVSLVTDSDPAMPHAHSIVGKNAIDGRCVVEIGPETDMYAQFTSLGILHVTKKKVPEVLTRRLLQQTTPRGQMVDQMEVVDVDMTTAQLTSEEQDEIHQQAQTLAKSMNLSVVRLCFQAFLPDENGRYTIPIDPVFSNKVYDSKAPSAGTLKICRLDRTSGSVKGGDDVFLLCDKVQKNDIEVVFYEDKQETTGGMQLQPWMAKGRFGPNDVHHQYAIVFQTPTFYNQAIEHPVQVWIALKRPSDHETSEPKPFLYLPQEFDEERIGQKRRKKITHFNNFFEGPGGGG

A further experiment addresses GST-Hu-p50 (Homo sapiens, UniProt P19838 7-356).

Substitutions are numbered along the chain they refer to.

Sequence of GST-Hu-p50 (P19838 7-356): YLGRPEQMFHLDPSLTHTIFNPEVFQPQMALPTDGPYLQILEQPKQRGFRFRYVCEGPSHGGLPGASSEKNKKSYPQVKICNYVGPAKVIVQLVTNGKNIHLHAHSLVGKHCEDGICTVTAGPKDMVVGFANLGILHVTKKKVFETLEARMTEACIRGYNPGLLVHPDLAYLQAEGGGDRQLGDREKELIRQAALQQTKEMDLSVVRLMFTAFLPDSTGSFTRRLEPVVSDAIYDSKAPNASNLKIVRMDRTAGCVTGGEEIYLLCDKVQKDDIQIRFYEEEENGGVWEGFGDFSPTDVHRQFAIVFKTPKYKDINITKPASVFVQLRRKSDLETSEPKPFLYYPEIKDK

Turning to “CCGATTAACATCAAAATAACCCCTGATGTTAATCGGGTCTTGATTCGCTTGACGCTGCTG”, the binding signal amounted to 6.69 z-score with GST-Ap-NF-kB RHD; 5.59 z-score in experiment [1]; 5.3 z-score in experiment [2]; 3.27 z-score in the experiment with GST-Co-NF-kB; 4.93 z-score in the experiment with GST-Dm-Relish; 5.19 z-score in the experiment with GST-Aq-NF-kB. The sequence further showed a binding signal with GST-Hu-p50 of 5.2 z-score.
“CCGATTAACATCAAACAGCCCCCTGATGTTAATCGGGTCTTGATTCGCTTGACGCTGCTG”: the binding signal stood at 3.65 z-score in the experiment with GST-Ap-NF-kB RHD; 4.11 z-score in experiment [1]; 2.49 z-score in experiment [2]; 1.91 z-score with GST-Co-NF-kB; 2.9 z-score with GST-Dm-Relish; 5.29 z-score with GST-Aq-NF-kB. Further, the binding signal with GST-Hu-p50 came to 3.92 z-score.
Consider “CCGATTAACATCAGGGGGGTGTATGATGTTAATCGGGTCTTGATTCGCTTGACGCTGCTG”, for which the binding signal with GST-Ap-NF-kB RHD amounted to 3.69 z-score; in experiment [1], 3.97 z-score; in experiment [2], 4.14 z-score; in the experiment with GST-Co-NF-kB, 4.29 z-score; in the experiment with GST-Dm-Relish, 4.17 z-score; in the experiment with GST-Aq-NF-kB it was 4.24 z-score. Further, in the experiment with GST-Hu-p50, the binding signal was found to be 3.91 z-score.
With “CCGATTAACATCACAAAAACCCCTGATGTTAATCGGGTCTTGATTCGCTTGACGCTGCTG”, the binding signal with GST-Ap-NF-kB RHD worked out at 7.23 z-score; in experiment [1], 7.23 z-score; in experiment [2] it was 6.81 z-score; with GST-Co-NF-kB, 2.92 z-score; with GST-Dm-Relish, 8.1 z-score; in the experiment with GST-Aq-NF-kB, 6.48 z-score. In addition, the binding signal in the experiment with GST-Hu-p50 worked out at 6.99 z-score.
Consider “CCGATTAACATCAGGGGGTACAATGATGTTAATCGGGTCTTGATTCGCTTGACGCTGCTG”, for which the binding signal with GST-Ap-NF-kB RHD is 4.98 z-score; in experiment [1], 3.08 z-score; in experiment [2], 4.91 z-score; in the experiment with GST-Co-NF-kB, 4.94 z-score; with GST-Dm-Relish it was 2.37 z-score; with GST-Aq-NF-kB, 2.98 z-score. The same sequence showed a binding signal with GST-Hu-p50 of 3.09 z-score.
With “CCGATTAACATCAGGGAAATTTATGATGTTAATCGGGTCTTGATTCGCTTGACGCTGCTG”, the binding signal in the experiment with GST-Ap-NF-kB RHD was determined as 5.86 z-score; in experiment [1], 8.28 z-score; in experiment [2], 7.67 z-score; with GST-Co-NF-kB it was 5.84 z-score; with GST-Dm-Relish, 4.1 z-score; with GST-Aq-NF-kB, 7.49 z-score. The sequence also registered a binding signal with GST-Hu-p50 of 5.55 z-score.
Consider “CCGATTAACATCACGTAATTCCCTGATGTTAATCGGGTCTTGATTCGCTTGACGCTGCTG”, for which the binding signal with GST-Ap-NF-kB RHD is 3.45 z-score; in experiment [1], 4.96 z-score; in experiment [2] it was 5.01 z-score; with GST-Co-NF-kB it was 4.02 z-score; with GST-Dm-Relish, 6.81 z-score; in the experiment with GST-Aq-NF-kB, 4.89 z-score. The sequence further yielded a binding signal in the experiment with GST-Hu-p50 of 3.49 z-score.
Turning to “CCGATTAACATCAAGGGTATTCCTGATGTTAATCGGGTCTTGATTCGCTTGACGCTGCTG”, the binding signal in the experiment with GST-Ap-NF-kB RHD is 5.29 z-score; in experiment [1], 5.81 z-score; in experiment [2], 4.65 z-score; with GST-Co-NF-kB, 1.17 z-score; with GST-Dm-Relish, 7.04 z-score; in the experiment with GST-Aq-NF-kB it was 5.86 z-score. In the experiment with GST-Hu-p50, this sequence returned a binding signal of 4.55 z-score.
“CCGATTAACATCAGGGGAGTACCTGATGTTAATCGGGTCTTGATTCGCTTGACGCTGCTG”: the binding signal was 7.52 z-score with GST-Ap-NF-kB RHD; 5.33 z-score in experiment [1]; 6.46 z-score in experiment [2]; 3.7 z-score with GST-Co-NF-kB; 7.86 z-score in the experiment with GST-Dm-Relish; 7.18 z-score in the experiment with GST-Aq-NF-kB. In the experiment with GST-Hu-p50, this sequence registered a binding signal of 4.93 z-score.
On to “CCGATTAACATCAGGGAACCACCTGATGTTAATCGGGTCTTGATTCGCTTGACGCTGCTG”, for which the binding signal with GST-Ap-NF-kB RHD is 6.9 z-score; in experiment [1], 5.68 z-score; in experiment [2], 4.58 z-score; with GST-Co-NF-kB, 1.22 z-score; with GST-Dm-Relish, 9.5 z-score; with GST-Aq-NF-kB, 6.96 z-score. Besides, the binding signal in the experiment with GST-Hu-p50 came to 5.71 z-score.
Take “CCGATTAACATCAGGGGGATGCATGATGTTAATCGGGTCTTGATTCGCTTGACGCTGCTG”: the binding signal with GST-Ap-NF-kB RHD amounted to 4.72 z-score; in experiment [1] it was 4.49 z-score; in experiment [2] it was 5.56 z-score; in the experiment with GST-Co-NF-kB, 4.12 z-score; with GST-Dm-Relish, 3.39 z-score; with GST-Aq-NF-kB, 3.86 z-score. In the experiment with GST-Hu-p50, the binding signal came to 4.84 z-score.
Consider “CCGATTAACATCAAGAAATTCCCTGATGTTAATCGGGTCTTGATTCGCTTGACGCTGCTG”, for which the binding signal came to 5.84 z-score with GST-Ap-NF-kB RHD; 8.19 z-score in experiment [1]; 8.01 z-score in experiment [2]; 4.57 z-score with GST-Co-NF-kB; 5.32 z-score in the experiment with GST-Dm-Relish; 6.81 z-score with GST-Aq-NF-kB. The sequence further yielded a binding signal in the experiment with GST-Hu-p50 of 5.84 z-score.

The values above are taken from PMC5700166.
